According to ChEMBL document CHEMBL1961873, “Compounds: GSK PKIS; Assays: Nanosyn kinase panel” (2012):

Biological target: Calcium/calmodulin-dependent protein kinase type 1D (Homo sapiens) (UniProt Q8IU85)
Conditions: at 0.1 µM
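Further: reported figure is the mean inhibition of CAMK1D, from the GSK PKIS screening.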

Sequence of Calcium/calmodulin-dependent protein kinase type 1D (Homo sapiens) (Q8IU85 whole entry, looked up): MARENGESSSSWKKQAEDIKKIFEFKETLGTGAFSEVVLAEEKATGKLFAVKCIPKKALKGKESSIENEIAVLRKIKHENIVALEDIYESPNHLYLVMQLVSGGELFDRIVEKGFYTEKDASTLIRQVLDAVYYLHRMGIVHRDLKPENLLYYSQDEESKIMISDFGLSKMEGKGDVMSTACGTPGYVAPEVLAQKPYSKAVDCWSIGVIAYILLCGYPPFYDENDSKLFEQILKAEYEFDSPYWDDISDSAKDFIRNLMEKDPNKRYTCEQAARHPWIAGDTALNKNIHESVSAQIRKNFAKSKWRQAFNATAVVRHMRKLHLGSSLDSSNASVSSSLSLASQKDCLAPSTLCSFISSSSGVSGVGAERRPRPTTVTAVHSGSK

Structure (SMILES) | inhibition [%]
CCCN1CCC(Oc2cc(Nc3nc(Nc4cccc(F)c4C(N)=O)c4cc[nH]c4n3)c(OC)cc2Cl)CC1 | 3.19
COc1cc(C)c(NC(=O)CN(C)C)cc1Nc1nc(Nc2cccc(F)c2C(N)=O)c2cc[nH]c2n1 | 2.17
CC1=C(C(=O)Nc2ccc3[nH]ncc3c2)C(c2ccc(Cl)c(Cl)c2)CC(=O)N1 (centres undefined) | -0.31
CCn1c(-c2nonc2N)nc2cncc(C(=O)N3CC[C@H](N)C3)c21 | 1.79
NS(=O)(=O)c1ccc(N/N=C2\C(=O)Nc3ccc(C(=O)NCCc4c[nH]cn4)cc32)cc1 | 1.24
CCCN1CCC=C(c2ccc(Nc3nc(Nc4ccccc4C(N)=O)c4cc[nH]c4n3)c(C)c2)C1 | 1.21
CCn1c(-c2nonc2N)nc2cncc(C(=O)N3CCNCC3)c21 | 0.79
Nc1nc(-c2ccc3c(c2)C(=Cc2cc(Br)c(O)c(Br)c2)C(=O)N3)cs1 | 0.31
COc1ccc2cc(-c3c(-c4ccncc4)nc(-c4ccc([S+](C)[O-])cc4)n3C)ccc2c1 (centres undefined) | -0.09
CC(C)=Cc1cccc2c1/C(=N/Nc1ccc(S(N)(=O)=O)cc1)C(=O)N2 | 0.31
CS(=O)(=O)CCNCc1nc(-c2ccc3ncnc(Nc4ccc(F)c(Cl)c4)c3c2)cs1 | 1.26
NC(=O)c1ccc(-c2nc(-c3ccccn3)c(-c3ccc4c(c3)OCO4)[nH]2)cc1 | 0.53
COC(=O)Nc1nc2cc(Oc3cccc(NC(=O)Nc4cc(C(F)(F)F)ccc4F)c3)ccc2[nH]1 | 0.54
Cc1nnc(-c2ccc(C)c(-c3ccc(C(=O)Nc4cccc(C#N)c4)cc3)c2)o1 | 0.65
